Laboratory results: PubChem BioAssay (Tox21)
Results filed as inconclusive are left out. The source made the active and inactive calls. Unless noted, the call rests on the fitted dose curve; in most records, active means well fitted curve in the direction sought with a large enough effect in the repeat runs; inconclusive means weak or mixed curves; inactive means no such curve, though single readings can be large; an effect the other way counts as inactive or inconclusive.

What was measured:
[1] = qHTS assay to identify small molecule antagonists of the vitamin D receptor (VDR) signaling pathway - cell viability counter screen (AID 743225); further: on the % scale 0 is the no-effect control and ±100 the full control effect; nearly all actives have a fitted effect of over 50% in size
Outline: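 Cells (VDR-UAS-bla HEK 293T) are plated, rested 4 h at 37C, dosed with compound and 3 nM final 1-alpha,25-dihydroxy vitamin D3, and incubated 16 h. Viability is taken from CellTiter-Glo luminescence in the reporter wells.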

[2] = qHTS assay to identify small molecule agonists of the NFkB signaling pathway (AID 1159509; active means well fitted curve in the direction sought with a large enough effect in the signal ratio in the repeat runs, not every such curve was filed as active; the % refers to the signal ratio; further: series mostly up to about 61 µM; on the % scale 0 is the no-effect control and ±100 the full control effect)
Outline: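 Readout: FRET fluorescence, 405 nm excitation, 460/530 nm emission; beta-lactamase expression disrupts FRET. Cells: ME-180 stably carrying NF-kB-driven bla reporter. Compound exposure 5 hr, 37 C, 5% CO2.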

[3] = qHTS assay to identify small molecule agonists of the NFkB signaling pathway - cell viability counter screen (AID 1159515; calls by dose curve; further: series mostly up to about 61 µM; on the % scale 0 is the no-effect control and ±100 the full control effect; nearly all actives have a fitted effect of over 55% in size)
Outline: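 Plate 2,000 NFkB-bla ME-180 cells/well; incubate overnight. Add compounds, 5 hr at 37 C. Add FRET substrate, 1.5 hr RT. Add CellTiter-Glo, 30 min RT; read luminescence.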

[4] = qHTS assay to identify small molecule agonists of the endoplasmic reticulum stress response signaling pathway (AID 1159516; active means well fitted activation curve with a large enough effect in the signal ratio in the repeat runs, not every such curve was filed as active; the % refers to the signal ratio; further: on the % scale 0 is the no-effect control and ±100 the full control effect)
Outline: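 Beta-lactamase expression from the ER stress response element in HeLa reporter cells is quantified with the LiveBLAzer B/G FRET substrate, read at 405 nm excitation after 2 hr at room temperature, following 5 hr compound treatment at 37 C.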

[5] = qHTS assay to identify small molecule agonists of the endoplasmic reticulum stress response signaling pathway - cell viability counter screen (AID 1159517; calls by dose curve; further: series mostly up to about 61 µM; on the % scale 0 is the no-effect control and ±100 the full control effect; nearly all actives have a fitted effect of over 50% in size)
Outline: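 Steps: seed 1,500 ESRE-bla HeLa cells per well; incubate overnight at 37 C, 5% CO2; add compounds in DMSO for 5 hr; run FRET substrate 2 hr RT; add CellTiter-Glo, wait 30 min, read luminescence.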

[6] = target: Nuclear receptor ROR-gamma (Homo sapiens) (UniProt P51449); experiment: qHTS assay to identify small molecule antagonists of the retinoid-related orphan receptor gamma (ROR-gamma) signaling pathway (AID 1159521;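 further: CHO cells with doxycycline inducible ROR-gamma driving an RORE luciferase reporter; top concentration of the series differs between compounds; on the % scale 0 is the no-effect control and ±100 the full control effect; nearly all actives have a fitted effect of over 50% in size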)
Outline: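 RORγ antagonism is scored from reduced reporter luminescence in Tet-on CHO cells. Induction used 1 uM final doxycycline hyclate for 16 h at 37 C, following a 2 h compound exposure.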

[7] = qHTS assay to identify small molecule agonists of the AP-1 signaling pathway - cell viability counter screen (AID 1159525; calls by dose curve; further: nearly all actives have a fitted effect of over 55% in size)
Outline: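 Same-well cytotoxicity counter screen of the Tox21 10K library in ME-180 cells. The readout is ATP-dependent luminescence after 5 h compound treatment. Data are normalised to DMSO and tetra n-octyl ammonium bromide controls.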

[8] = qHTS assay to identify small molecule agonists of the AP-1 signaling pathway (AID 1159526; calls by dose curve; further: on the % scale 0 is the no-effect control and ±100 the full control effect)
[9] = target: Retinoic acid receptor RXR-alpha (Homo sapiens) (UniProt P19793); experiment: qHTS assay to identify small molecule agonists of the RXR signaling pathway (AID 1159527; calls by dose curve; further: on the % scale 0 is the no-effect control and ±100 the full control effect; nearly all actives have a fitted effect of over 35% in size)
Outline: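 qHTS of the Tox21 10K library in GeneBLAzer RXR-alpha HEK 293T cells carrying a beta-lactamase reporter […]; 16 hr treatment, 9-cis retinoic acid as agonist control, FRET read-out.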

[10] = qHTS assay to identify small molecule agonists of the RXR signaling pathway - cell viability counter screen (AID 1159529); further: series mostly up to about 77 µM; on the % scale 0 is the no-effect control and ±100 the full control effect; nearly all actives have a fitted effect of over 50% in size
Outline: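 Cell viability is measured by CellTiter-Glo luminescence, 30 min at room temperature, in wells already read for beta-lactamase. Engineered HEK 293T cells (RXR-alpha-UAS-bla) are dosed 16 hr at 37 C. Tetraoctyl ammonium bromide serves as positive control.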

[11] = qHTS assay to identify small molecule antagonists of the retinoid acid receptor (RAR) signaling pathway - cell viability counter screen (AID 1159551); further: on the % scale 0 is the no-effect control and ±100 the full control effect; nearly all actives have a fitted effect of over 35% in size
Outline: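 Viability of C3RL4 cells is quantified from ATP by luminescence after 6 h treatment at 37 C with compounds and 1 uM retinol.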

[12] = qHTS assay to identify small molecule antagonists of the retinoic acid receptor (RAR) signaling pathway (AID 1159552)
Outline: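 Quantitative HTS in C3RL4 RARE-luciferase reporter cells. Compounds were added with 1 uM (final) retinol; luminescence was read after 6 hr.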

[13] = qHTS assay to identify small molecule agonists of the retinoic acid receptor (RAR) signaling pathway (AID 1159553); further: on the % scale 0 is the no-effect control and ±100 the full control effect
Outline: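 Compounds dissolved in DMSO were pinned onto C3RL4 cells seeded the previous day, and plates were held 6 hr at 37 C. RARE-driven luciferase output was then read by luminescence.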

[14] = qHTS assay to identify small molecule antagonists of the estrogen related receptor (ERR) signaling pathway - cell viability counter screen (AID 1224818)
Outline: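 Cytotoxicity check run alongside the ERR antagonist screen: cells exposed to test compounds 17.5 h at 37 C, viability taken as CellTiter-Fluor fluorescence intensity.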

[15] = qHTS assay to identify small molecule antagonists of the estrogen related receptor (ERR) signaling pathway (AID 1224819)
Outline: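 ERR reporter cells were plated at 2,000 cells/well and left 6 h at 37 C/5% CO2 before pin-tool transfer of compounds in DMSO. After 18 h at 37 C, One-Glo was added and luminescence was read 30 min later at room temperature.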

[16] = qHTS assay to identify small molecule agonists of the estrogen related receptor (ERR) signaling pathway (AID 1224820); further: on the % scale 0 is the no-effect control and ±100 the full control effect
Outline: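 Luminescence readout (One-Glo, 30 min RT) from NTP-supplied ERR cell line exposed to compounds for 18 h at 37 C. Cells seeded 2,000 per well and pre-incubated 6 h before pin-tool compound transfer.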

[17] = tested on: estrogen-related receptor alpha (ERRalpha) with PGC-1alpha coactivator, human; experiment: qHTS assay to identify small molecule antagonists of the estrogen related receptor signaling pathway with the pleiotropic PPARgamma coactivator (PGC) (AID 1224821; calls by dose curve)
Outline: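 PGC/ERR reporter cells; 6 h pre-incubation 37 C/5% CO2; pin-tool compound in DMSO, 18 h 37 C; One-Glo added, 30 min RT; luminescence read. qHTS antagonist mode.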

[18] = qHTS assay to identify small molecule antagonists of the estrogen related receptor signaling pathway with the pleiotropic PPARgamma coactivator (PGC) cell viability counter screen (AID 1224822)
Outline: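 Viable cell signal (CellTiter-Fluor, 30 min, 37 C/5% CO2) was measured in PGC/ERR cells after a 17.5 h compound incubation.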

[19] = qHTS assay to identify small molecule agonists of the estrogen related receptor signaling pathway with the pleiotropic PPARgamma coactivator (PGC) (AID 1224823); further: on the % scale 0 is the no-effect control and ±100 the full control effect
Outline: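 Luminescence readout (One-Glo, 30 min RT) from PGC/ERR cell line treated 18 h at 37 C with pin-tool-delivered DMSO compound solutions; cells plated 6 h before dosing. Quantitative HTS format.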

Retinoic acid receptor RXR-alpha (Homo sapiens), sequence (P19793 whole entry, looked up): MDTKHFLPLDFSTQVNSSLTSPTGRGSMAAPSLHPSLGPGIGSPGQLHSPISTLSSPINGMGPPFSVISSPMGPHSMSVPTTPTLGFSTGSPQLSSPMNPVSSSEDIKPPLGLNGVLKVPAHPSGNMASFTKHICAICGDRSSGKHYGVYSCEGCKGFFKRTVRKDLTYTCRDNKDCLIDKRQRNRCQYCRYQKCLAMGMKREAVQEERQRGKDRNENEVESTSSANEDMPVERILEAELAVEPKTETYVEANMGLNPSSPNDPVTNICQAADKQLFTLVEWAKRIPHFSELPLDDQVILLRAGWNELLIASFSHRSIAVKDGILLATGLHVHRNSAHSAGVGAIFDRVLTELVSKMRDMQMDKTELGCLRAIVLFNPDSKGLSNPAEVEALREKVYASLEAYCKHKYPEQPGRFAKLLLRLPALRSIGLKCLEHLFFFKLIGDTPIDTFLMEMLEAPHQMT

CC(C)C(C)(N)C#N (stereo not drawn)
inactive: Potency [1] | outcome [2] | outcome [3] | outcome [4] | Potency [5] | Potency [6] | Potency [7] | outcome [8] | Potency [9] | Potency [10] | Potency [11] | Potency [12] | Potency [13]

CCN(CC)CCOC(=O)C(O)(c1ccccc1)c1ccccc1
inactive: Potency [1] | outcome [2] | outcome [3] | outcome [4] | Potency [5] | Potency [6] | outcome [8] | Potency [10] | Potency [11] | Potency [12] | Potency [13]

CCCN1CCC[C@@H]2Cc3nc(N)ncc3C[C@H]21
inactive: Potency [1] | outcome [2] | outcome [3] | outcome [4] | Potency [5] | Potency [6] | Potency [7] | outcome [8] | Potency [10] | Potency [11] | Potency [12] | outcome [14] | outcome [15] | outcome [16] | outcome [17] | outcome [18] | outcome [19]

CC1N=C(N)OC1c1ccccc1 (stereo not drawn)
inactive: Potency [1] | outcome [2] | outcome [3] | outcome [4] | Potency [5] | Potency [6] | Potency [7] | outcome [8] | Potency [9] | Potency [10] | Potency [11] | Potency [12] | Potency [13]

CC(C)(C)NC[C@H](O)c1ccc(O)cc1Cl
inactive: Potency [1] | outcome [2] | outcome [3] | outcome [4] | Potency [5] | Potency [6] | Potency [7] | outcome [8] | Potency [9] | Potency [10] | Potency [11] | Potency [12] | Potency [13]

CC(=O)OCC1=C(C(=O)O)N2C(=O)[C@@H](N)[C@H]2SC1
inactive: Potency [1] | outcome [2] | outcome [3] | outcome [4] | Potency [5] | activity change, negative = inhibition [6] 30.2% [at 19 µM] | viability change, negative = cytotoxic [7] -1.2% [at 15.8 µM] | activation [8] 4.04% [at 15.8 µM] | activity change, negative = cytotoxicity [10] -9.25% [at 15.8 µM] | activity change, negative = cytotoxicity [11] 0.328% [at 19 µM] | activity, negative = inhibition [12] -17.1% [at 19 µM]

CON(C)C(=O)Nc1ccc(Br)cc1
inactive: Potency [1] | outcome [2] | outcome [3] | outcome [4] | Potency [5] | Potency [6] | Potency [7] | outcome [8] | Potency [9] | Potency [10] | Potency [11] | Potency [12]

CCc1cc(OC)c(C[C@H](C)N)cc1OC
inactive: outcome [2] | outcome [3] | outcome [4] | Potency [5] | Potency [6] | Potency [7] | outcome [8] | Potency [10] | Potency [11] | Potency [12] | Potency [13]

CCC1(c2ccccc2)CCC(=O)NC1=O (stereo not drawn)
inactive: Potency [1] | outcome [2] | outcome [3] | outcome [4] | Potency [5] | Potency [6] | Potency [7] | outcome [8] | Potency [9] | Potency [10] | Potency [11] | Potency [12] | Potency [13]

C/C(=N\NC(=O)Nc1cc(F)cc(F)c1)c1ncccc1C(=O)O
inactive: Potency [1] | outcome [2] | outcome [3] | Potency [5] | Potency [6] | outcome [8] | Potency [9] | Potency [10] | Potency [11]
